# NS1 inh: blocks influenza NS1 protein function; AID 2326; actives 0.4% (n = 270,000); Potency, µM (series often up to 46.1 µM), for the others: top-dose activity, positive = more growth; calls by dose curve; note: potency is the fitted concentration of half-maximal effect; actives are rising curves; nearly all actives have a fitted effect of over 50% in size
#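 In this qHTS, NS1 from influenza A is expressed in budding yeast, where it slows growth. Cells are switched from glucose to 2% galactose medium (pH 6.0, -URA), treated with compound, and growth recovery is read at OD600.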
# Shiga inhibitor: Shiga toxin inhibition | Vero cells, Shiga toxin protein synthesis inhibition reporter | actives 9.2% (n = 290,000) | inhibition, % at 38.7 µM; in the data active = inhibition mostly above about 28%, no sharp cut-off; inactive = mostly below about 43%; note: 0% is about no effect
# Pf growth 48h: inhibits P. falciparum growth in the first generation, 48 h | P. falciparum luciferase growth in erythrocytes, 48 h | Potency, µM (doses to about 28.7 µM), for inactives: top-dose activity change, negative = inhibition, most hits filed as inhibitors | actives 5.9% (n = 310,000) | AID 504832; note: potency is the fitted concentration of half-maximal effect; % is set by controls: 0 for no effect and ±100 for the full control effect
#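 Luminescence readout; reporter = integrated firefly luciferase in P. falciparum. RBC culture at 2% hematocrit, 0.1% parasitemia final, 37 C/5% CO2; decreased signal taken as growth inhibition.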
# Pf growth 96h: inhibits malaria parasite growth, 96 h; P. falciparum luciferase reporter growth, 96 h; AID 504834; actives 6.9% (n = 320,000); Potency, µM (top dose mostly 28.7 µM), for the others: top-dose activity change, negative = inhibition, actives largely listed as inhibitors; note: potency is the fitted concentration of half-maximal effect; % is set by controls: 0 for no effect and ±100 for the full control effect
#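 Readout is luminescence from an integrated firefly luciferase in P. falciparum. Red cells, 2% hematocrit and 0.05% parasitemia final, were cultured with compound through two parasite generations (96 hours) at 37 C, 5% CO2.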
# Cycloheximide cs: counter-screen hit for Shiga toxin inhibitors, cycloheximide; AID 2314; max response, %; actives 12% (n = 300,000); cell reporter, cycloheximide protein synthesis inhibition counterscreen; in the data active = max response mostly above about 13%, no sharp cut-off; inactive = mostly below about 14%; note: read at 38.3 µM for the half of the compounds with a filed dose; 0% is about no effect
# * marks the source's active call; other numbers are inactive results; ? = inconclusive; · = no result shown; [ ] = remark or other dose. Hits are enriched below; roughly 21% of the tested compounds scored in any of these assays. Unless noted, calls come from the whole dose curve; as a rule, active = well fitted inhibition curve with a large enough effect; inconclusive = small, poorly fitted or top-dose-only effect, or another doubt; inactive = no such curve, though single readings can be large or run the other way.
SMILES,NS1 inh,Shiga inhibitor,Pf growth 48h,Pf growth 96h,Cycloheximide cs
C/C(=N\NC(=S)Nc1c(C)cccc1C)c1ccc(OC(F)F)cc1,9%,2,48%,?,-1
CC(C)(C)CN1CCNC(=O)C1CC(=O)NCCc1ccccc1C(F)(F)F (centres undefined),3%,-10,?,184%,1
CCc1c(C)nc(Nc2nc(C)c3ccc(OC)cc3n2)[nH]c1=O,6%,-11,·,7.4µM*,0
COc1ccc(Cl)cc1NC(=O)CNc1ccccc1CN(C)C1CCCCC1,·,13,?,?,3
CCNC(=O)CCSc1nnc(-c2ccco2)o1,21%,13,27%,30%,3
CN(C)c1ccc(/C=N/NC(=O)CCCCCNC(=O)c2ccccc2)cc1,-10%,60*,15%,?,55*
NC(=O)c1c(NC(=O)c2ccncc2)sc2c1CCCC2,·,95*,48%,0%,22*
Cc1ccc(S(=O)(=O)CCc2nc3ccccc3[nH]2)cc1,0%,-20,-12%,-18%,9
Cc1cccc(C(=O)NNC(=O)CN2C(=O)c3ccccc3C2=O)c1,3%,27,6%,-23%,1
CC1CCCCN1S(=O)(=O)c1ccc(NC(=O)c2ccco2)cc1 (centres undefined),-52%,-9,·,13µM*,-2
O=C(O)c1cccc(COc2ccc(CO)cc2Cl)c1,0%,-5,0.21µM*,?,6
Cc1sc2nc(CN3CCOCC3)[nH]c(=S)c2c1C,·,6,?,?,5
Cc1ccccc1-n1c(SCC(=O)N/N=C/C=C/c2ccccc2[N+](=O)[O-])nc2ccccc2c1=O,?,-9,?,?,-3
Cc1cc(Cl)ccc1Oc1ccccc1C(=O)CC#N,·,-4,-1%,?,0
CC(=O)Nc1ccc(Cc2nc3ccccc3[nH]2)cc1,-1%,-3,21%,39%,-3
CCN(CC)c1ccc(NC(=O)/C=C\c2ccccc2Cl)cc1,8%,64*,?,1µM*,27*
O=[N+]([O-])c1cccc(-c2cn3nc(-c4ccccc4)c(-c4ccccc4)nc3n2)c1,5%,-4,9.3µM*,?,-1
N#Cc1cccc(NC(=O)COC(=O)CCc2nc3ccccc3c(=O)[nH]2)c1,·,-16,13%,-23%,-7
N#Cc1c(NC(=O)/C=C/C(=O)O)sc2c1CCN(Cc1ccccc1)C2,4%,16,-29%,10µM*,3
COc1cc(COc2ccc3c(C)c(Cc4ccccc4)c(=O)oc3c2C)cc(OC)c1OC,-1%,11,?,1.9µM*,-2
N/C(=N\OC(=O)c1ccc(Br)cc1)c1cccc([N+](=O)[O-])c1,-33%,20*,50%,?,26*
CN(C)C(CNC(=S)Nc1ccccc1Cl)c1cccnc1 (centres undefined),·,-4,-9%,-4%,5
Cc1oc2ccc(NS(=O)(=O)c3cccc4cccnc34)cc2c1C(=O)OC(C)C,-7%,-16,7%,19%,-1
CN1CCN(CCc2nc3cc(NC(=O)COc4ccc(Cl)cc4)ccc3n2C)CC1,-6%,0,?,9.3µM*,-6
CCn1c(C)cc(/C=C2/NC(=O)N(Cc3ccccc3F)C2=O)c1C,12%,-15,12µM*,9.3µM*,-3
SMILES,NS1 inh,Shiga inhibitor,Pf growth 48h,Pf growth 96h,Cycloheximide cs
CC1C/C(=N/N=C2/NC(=O)CS2)CC(C)(C)C1 (centres undefined),-3%,37,-12%,10µM*,-2
O=C(Nc1cc(C(F)(F)F)ccc1Cl)C1CCN(c2nnc(-n3cccc3)s2)CC1,-1%,3,8.3µM*,11%,-3
Cn1cc(C(=O)[C@@H]2CCc3[nH]cnc3C2)c2ccccc21,·,·,-7%,-17%,·
Cc1c(C(=O)NCc2ccccn2)oc2ccc(S(=O)(=O)N3CCC4(CC3)OCCO4)cc12,·,15,13µM*,?,7
CC(=O)c1ccc(N/C=C/C(=O)c2ccc(Br)cc2)cc1,8%,22*,111%,?,11*
CC(C)(C)OC(=O)C(Cc1ccc(OC(C)(C)C)cc1)NC(=O)CNC(=O)OCc1ccccc1 (centres undefined),-20%,-8,?,-1%,-3
CC(=O)Nc1ccc(S(=O)(=O)N2CCN(c3ncccn3)CC2)cc1,-10%,·,?,0%,0
CCOc1ccc(NC2c3ccccc3C(=O)N2c2ccc(Cl)cn2)cc1 (centres undefined),-39%,68*,32%,-63%,11*
CN(C)CCn1c(=N)n(CC(O)c2ccc(Cl)c(Cl)c2)c2ccccc21 (centres undefined),-4%,-12,0.74µM*,1%,-5
COc1ccc(CNC(=O)C/C(C)=N/NC(=O)COc2ccc(C)cc2Br)cc1,·,-10,-14%,4%,-1
Cc1c(OCC(=O)N2CCC(C(=O)O)CC2)ccc2c1oc(=O)c1ccccc12,13%,4,-7%,48%,-4
COC(=O)N/N=C(\C)c1ccco1,·,2,6%,-10%,2
Cc1ccccc1/C=C/c1nc2ccccc2c(=O)n1Cc1ccccc1,5%,8,?,10µM*,-3
O=C1OC(N2C(=O)CC[C@H]2C(=O)Nc2ccc3c(c2)OCO3)c2ccccc21 (some centres undefined),-20%,1,8%,66%,-3
O=c1c2cc(Br)ccc2nc2n1CCCCC2,-17%,55,9%,85%,29*
CC(=O)c1cccc(CN2CCC(n3nccc3NC(=O)CCCc3ccccc3)CC2)c1,8%,-4,?,?,-2
O=C(NC1CCCCC1)C(c1ccc2ncccc2c1)N(Cc1ccco1)C(=O)c1ccc2c(c1)OCCO2 (centres undefined),-12%,-5,5.2µM*,2.6µM*,3
Cc1ccc(Cl)cc1NC(=S)N(Cc1cccnc1)Cc1ccccc1Cl,·,-26,13µM*,20%,11
Nc1ccc2nn(-c3ccccc3)nc2c1,9%,97*,102%,4%,53*
O=C(CN1CCN(C(=O)c2ccco2)CC1)Nc1ccccc1,-6%,-1,9%,30%,-8
CN(C)CS/C(N)=N/[C@H](O)C(Cl)(Cl)Cl,1%,·,·,·,·
Cc1nc(-c2ccc(F)cc2)c(CC(=O)N2CCN(S(=O)(=O)c3cccc([N+](=O)[O-])c3)CC2)s1,·,·,9.3µM*,12µM*,·
Cc1cc(C)cc(N=c2c([N+](=O)[O-])nn(-c3cccc(Cl)c3)n2O)c1,-3%,-8,·,3.7µM*,-4
Oc1ccccc1/C=N/NC(=S)NC1CC2CC1C1C=CCC21 (centres undefined),4%,49*,3.3µM*,1.9µM*,53*
CCN(CC)CCN(Cc1cc2cc3c(cc2[nH]c1=O)OCCO3)C(=S)NCC(C)C,13%,-2,?,?,2
NS(=O)(=O)c1ccc(NC(=O)c2ccc3c(c2)CCN3S(=O)(=O)c2ccccc2)cc1,-3%,-8,-22%,4%,-2
CC(=O)c1cccc(S(=O)(=O)Nc2cccnc2)c1,-5%,-9,-5%,21%,-4
